16 molecules from PubChem BioAssay (NCI) can be followed below.

Where “and” joins values, the source holds several entries; their conditions need not be identical. Identical values can stand only once. This is part of a sample that, as a whole, favours compounds with a hit. Of some 83,000 tested, about 20% had one in any assay.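 Single-concentration screen, 48 h exposure, 96-well plates. Endpoint: percent growth. Below 10 = active.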 Calls of active or inactive are those of the source.

For the assay, the system named is MDA-MB-468 breast. Briefly: NCI-60 one-dose screen, 48 h (100 = growth as untreated, 0 = no growth, -100 = all killed). The settings on record: 10 µM unless noted.
For the molecule `CCO/C=N/C1=C(C#N)C(c2ccc(OC)cc2)c2sc3c(F)cccc3c2O1` (stereo unspecified), the growth was 17.7% (inactive).
The result for `C[C@H](c1nc2ccc(N)cc2[nH]1)[C@H]1CC[C@H]2[C@@H]3CCC4=CC(=O)CC[C@]4(C)[C@H]3CC[C@]12C` reads 68.1% (inactive); that for `N#CCCN(CCO)c1ccccc1`, 97.3% (inactive); that for `O=C(N/N=C\c1ccccc1S(=O)(=O)O)N/N=C/c1ccccc1S(=O)(=O)O`, 101% (inactive).
On to `CC(C)(C)c1cc(O)c(C(C)(C)C)cc1O`, for which the growth is 66.2% (inactive).
Take `O=S(=O)(NCCCNc1nccc(-n2ccc3cccnc32)n1)c1cccc(C(F)(F)F)c1`: the growth is 108% (inactive).
The result for `CC(C)(O)C(=O)O` reads 108% (inactive); that for `COc1ccc(-c2nc3c(ncc4ccc(=O)[nH]c43)s2)cc1`, 62.9% (inactive); that for `CC(Nc1c(C#N)cnc2ccc(-c3cnc(N)nc3)cc12)c1ccccc1` (stereo unspecified), -9.18% (active).
For `COc1ccc(C2=NNC(c3sc(Cl)nc3Cl)C2)cc1` (stereo unspecified) the value was 70% (inactive); for `O=[N+]([O-])c1cc(NS(=O)(=O)c2ccccc2)ccc1NS(=O)(=O)c1ccccc1`, 92.9% (inactive).
On to `Oc1ccc(CSc2nnc(-c3ccc(Cl)cc3)n2-c2ccccc2)c2cccnc12`, for which the growth was 14.5% (inactive).
For `Nc1nc(Cl)nc2c1ncn2C1OC(CO)C(O)C1O` (stereo unspecified) the value was 124% (inactive) and 94.5% (inactive).
As for `C=CCn1c(SCC(=O)NCc2cc(C)c(O)c(C)c2)nc2ccc(Cl)cc2c1=O`, the growth is 91.1% (inactive).
Take `C=CCNCCC#N`: the growth was 98.1% (inactive).
The result for `CC(C)CC(CC1=CCC2CC1C2(C)C)C1=C(O)C(C)(C)C(=O)C(C)(C)C1=O` (stereo unspecified) reads 6.32% (active).
